For 26 molecules, growth results are on record in PubChem BioAssay (NCI).

Values joined by “and” are separate entries in the source; they are usually repeats but may differ in a detail not shown here. Equal entries are not always repeated. This is part of a sample that, as a whole, favours compounds with a hit. Of some 83,000 tested, about 20% had one in any assay.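 Each cell line was grown in a 96-well plate and treated with one concentration of compound for 48 hours. Values below 10 were considered active.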 Active and inactive are the calls of the source.

This assay relates to MDA-MB-468 breast. The assay is described as follows: NCI-60 one-dose screen, 48 h (100 = growth as untreated, 0 = no growth, -100 = all killed). The settings on record: 10 µM unless noted.
For `CCOC(=O)NCCc1nc2c([nH]1)c(=O)n(C)c(=O)n2C`, the growth is 112% (inactive). As for `CCCc1cc2c(cc1Br)OCO2`, the figure is 115% (inactive). Next, `CC[C@H](CC[C@@H](C)[C@H]1CC[C@H]2[C@@H]3CC=C4C[C@@H](O)CC[C@]4(C)[C@H]3CC[C@]12C)C(C)C`: 98.7% (inactive) and 91.8% (inactive). Next, `CCN1C(=O)N(CC)C2SC(N/N=C/c3ccccc3)=NC21` (stereo unspecified): 34.4% (inactive); `N#Cc1c(-c2cccc(F)c2)cc(-c2ccc(Br)s2)[nH]c1=O`: 82.1% (inactive); `CCCCN(CCCC)c1ccc(C(=N)c2ccc(N(C)C)cc2)cc1`: -76.5% (active). For `CO[C@H]1/C=C/O[C@@]2(C)Oc3c(C)c(O)c4c(c3C2=O)C(=O)C(/C=N/N(c2ccccc2)c2ccccc2)=C(NC(=O)/C(C)=C\C=C\[C@H](C)[C@H](O)[C@@H](C)[C@@H](O)[C@@H](C)[C@H](OC(C)=O)[C@@H]1C)C4=O`, the growth is -2.58% (active).

`CC(=O)NC1(C(=O)O)CCCC1`: the growth is 116% (inactive).

With `COc1ccc(C2CC(=O)Oc3c(OC)c4c(c(OC)c32)OCO4)cc1` (stereo unspecified), the growth is 96.9% (inactive). As for `CS(=O)(=O)c1ccc(/C(=N/NC(N)=S)c2ccc(F)cc2)cc1`, the figure is 88.2% (inactive); as for `CC(C)(C)c1ccc(C(=O)Nc2sc3cc(O)ccc3c2C(N)=O)cc1`, 46.8% (inactive). As to `COc1cc(-c2nc(SCCC(C)C)nc(NNC(=O)c3ccncc3)c2C#N)cc(OC)c1OC`, the growth was 77.7% (inactive). Take `Cc1ccc(NS(=O)(=O)c2cc(C)ccc2C)cc1`: the growth is 0.244% (active). Turning to `Nc1cc2ccccc2c(O)c1O`, the growth is -3.32% (active).

With `COc1ccc2c(c1)[n+]([O-])c(C(=O)/C=C/C=C(\Cl)c1cc(OC)c(OC)c(OC)c1)c(C)[n+]2[O-]`, the growth was 62.2% (inactive). Next, `CC(NNC(=S)N1CCCCCC1)c1ccc2ccccc2n1` (stereo unspecified): 30.3% (inactive); `CC(=O)Nc1nc(C)c(-c2csc(Nc3ccccc3)n2)s1`: 4.66% (active); `COc1ccc(/C=N/NC(=O)c2c(N)nn(C)c2Nc2ccccc2)cc1Oc1ccccc1`: 66.6% (inactive).

With `NS(=O)(=O)c1ccc(Nc2cc(-c3ccccc3)nc(SCC(=O)c3ccccc3)n2)cc1`, the growth was 99.3% (inactive). As for `COc1ccc2c(c1)C(CC(=O)NN)CCC2` (stereo unspecified), the figure is 102% (inactive); as for `C=CCn1cc(-c2nc3ccccc3s2)c2cc(-c3ccc4c5c(cccc35)C(=O)N(CCN3CCNCC3)C4=O)ccc21`, 88.4% (inactive). With `CCN(CC)CCCNC(=O)c1c2c(n3ccccc13)C(=O)c1ncccc1C2=O`, the growth is -70.1% (active). As for `Cc1ccc(S(=O)(=O)c2nc(-c3ccccc3)oc2S(C)=O)cc1` (stereo unspecified), the figure is -59% (active); as for `C#Cc1ccccc1NC(=O)c1sc2nc3c(cc2c1N)CCCCC3`, 119% (inactive).

`CCCCCCn1c(-c2ccc(C(=O)O/N=C(\N)c3ccc4ccccc4c3)cc2)nc(-c2ccccc2)c1-c1ccccc1`: the growth was 78.8% (inactive). As for `Cc1nc2c(=O)[nH]c(=S)[nH]c2[nH]c1=O`, the figure is 107% (inactive) and 111% (inactive).
